Source: PubChem BioAssay AID1508600 (Functional Genomics Laboratory (NCATS/FGL), 2020)
The campaign covered roughly 53,000 sequences. About 3,700 (7%) were called active.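 Rule for the calls: active = gene knockdowns whose robust z-score for IL-1 alpha signal is at least 2 or at most -2, so actives lie on both sides; inactive = the rest.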 Many of the other results were omitted from the sample, so actives are more common in it than they were.

experiment: Components of the Cytosolic LPS Sensing Pathway: Gene Identification via Genome-wide siRNA Screen; settings: RAW264.7 macrophages, IL-1a HTRF, actives lie on both sides, screened at 100 nM (by protocol), cells primed 5 h with Pam3CSK4 first;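 note: robust z of the log signal after scaling to non-targeting control siRNA wells of the plate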
Method in brief: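 Using IL-1a HTRF as read-out, the screen measured release from RAW264.7 cells after 48h siRNA knockdown (100 nM), 5 h Pam3CSK4 priming and 24 h cytosolic LipidA. Values were expressed relative to negative-control wells as robust z-scores.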

| Sequence | z-score |
| --- | --- |
| GGACAGAGAACAAAUGACCTT against 4931417E11Rik | -1.91 (inactive) |
| CGUGUUGGAGUACAAUGAGTT against Imp3 | -0.927 (inactive) |
| GGAACCUCUCAAUUUUGCGTT against Pik3ip1 | 0.659 (inactive) |
| GGUCAAGAGUGCAUUCAAATT against Olfr1445 | 0.266 (inactive) |
| GGUAGAGAACCAGAGGCAUTT against Ninj2 | -0.164 (inactive) |
| GGAUGCUUACGGGAGACGATT against Tmem9 | -0.595 (inactive) |
| GGAAAUAAGCAGCGCAUGCTT against Ippk | -1.27 (inactive) |
| GGCCCUGAACUGGUUUUGUTT against Osbpl10 | -0.119 (inactive) |
| GGAAAAAUUGAAGUUGAUCTT against Iqcj | -1.35 (inactive) |
| GGUGAUGUUCUAACCCUGCTT against Trex1 | -0.0124 (inactive) |
| GGCUAAAUAUGUGAUUAGUTT against Maob | -0.311 (inactive) |
| GGCAGGAUAUGUAUUCUGATT against Tmem121b | 1.15 (inactive) |
| GGCUAUACCUUUGACUAUGTT against Csnk1g1 | 0.0256 (inactive) |
| GGAUCCUGUUAAGAUUAUCTT against Phykpl | -0.0411 (inactive) |
| GGUUUUCCUGUUCAAUUCUTT against Olfr586 | 2.4 (active) |
| GGUCAUGGAUGUCACAGAGTT against Mink1 | -2.17 (active) |
| CGUUGCUGACUGCUAUGAATT against Tmprss13 | -1.22 (inactive) |
| GCCUUUAAUCAACCCAAGATT against Scd1 | -0.728 (inactive) |
| GCAAAGCCCUAUUCCUAAUTT against Vmn2r42 | 1.21 (inactive) |
| CCUUUCAUACCUUAGGUUATT against Slc25a44 | -0.42 (inactive) |
| CGCCUUAAACGAAGCUGCUTT against 1700034E13Rik | -1.28 (inactive) |
| GGGAGAGCUGGCUAAAUGATT against Sptbn4 | -0.956 (inactive) |
| GGUGUCAUCCCUGAAAGAGTT against Tert | 0.0314 (inactive) |

| Sequence | z-score |
| --- | --- |
| GGGCUAAAUUAAGCUUCUATT against Sowahd | -0.707 (inactive) |
| GCUAGUGACUUUGAGAUUGTT against Msh5 | -0.75 (inactive) |
| GGAGCAAGAUGAAGAAGAGTT against Ticam2 | -2.26 (active) |
| GGGCAAGCCACUCAUGUUGTT against Me2 | -0.997 (inactive) |
| GCAUGCUGACACUUACUUUTT against Olfr878 | -0.872 (inactive) |
| GGAAAAGAUGCCUGUAUUUTT against Sgcd | -0.422 (inactive) |
| GGUGAAGUUACAGUCAAAUTT against Nolc1 | 2.54 (active) |
| GGUUUCUUUCUCUGAGUUUTT against Man2a1 | 1.62 (inactive) |
| GGGAUGUUUUGUUUUUAACTT against Mlc1 | 0.384 (inactive) |
| GCGGCUUAUGUCUCAAAUUTT against Gcdh | 2.34 (active) |
| GGUCAUCCUCAAGAUGAAGTT against Zfp819 | -2.82 (active) |
| CCUACGAGGAUACUUACAATT against Kif18b | 2.81 (active) |
| GGUUUACUGUGAAAAAAGATT against Morc2b | 0.0774 (inactive) |
| CGAAGUGGUCAAGUUCUCUTT against Fbxo17 | -2.09 (active) |
| GGAAGUUUUUGAGAAUGGGTT against Ppp3cc | -0.38 (inactive) |
| CCUAAAGACGUGCAAUAUGTT against Zfp287 | 0.526 (inactive) |
| GCAGUUAUAUGCUCAAGAUTT against Pik3r3 | 0.0211 (inactive) |
| GGCACCCUCAAGAAAGCGUTT against Nol6 | -1.34 (inactive) |
| GCACCAAUCAAUGAGGAGATT against Was | -0.785 (inactive) |
| GGCCAAGAAAAUCCUGUGGTT against Mfsd5 | -2.71 (active) |
| CGGGUAAUAUUCUUUUCAATT against Rex2 | 1.76 (inactive) |
| GGCAACAAAAAAAUCCCAATT against Cd160 | -0.647 (inactive) |
| GCAUUAUGUCAGUAGCUCATT against Snrpb | -3.47 (active) |

| Sequence | z-score |
| --- | --- |
| GGAGUACUGGGCAUAUAAATT against Slc29a3 | -0.324 (inactive) |
| GGUGAUCAAGGACAUUUAATT against Psma5 | 0.0545 (inactive) |
| GGUCAUCGUGUGCAACCUCTT against Zcchc3 | -3.24 (active) |
| GGUCAAGUAACAUGGUUUGTT against Rundc3b | 0.282 (inactive) |
| GGAUCUUUUAGCUAACCUATT against Tesk2 | 1.84 (inactive) |
| CCAUUGUACAGAAAAACACTT against Abhd18 | 0.41 (inactive) |
| GGUCUAAUACUCAAUAGACTT against Tmem200a | 0.0917 (inactive) |
| CGAUCGAAAUCAAGUCGAUTT against Septin9 | 0.415 (inactive) |
| GGCCAUACGGACCAUGUAUTT against Slc25a19 | -1.25 (inactive) |
| CCAGGAUUGAUUUAGAAAATT against BC107364 | 1.29 (inactive) |
| GGACCGCUACUAUUCAGGATT against Myh10 | 0.93 (inactive) |
| GCGAUAUCUCAACUUCCCGTT against Fchsd1 | 0.541 (inactive) |
| GGAUAAUUUUGGAAGCAGATT against Rheb | -0.299 (inactive) |
| CCCAUCCAAGAUUUGAUUUTT against 2310002L09Rik | 1.89 (inactive) |
| GCGUGAACACCUGAGGAUUTT against Rchy1 | -0.323 (inactive) |
| GACCACUUCCUUCUAUGCCTT against Slc35c1 | -2.07 (active) |
| CCUAAAGUCACAUCUAAGATT against Pum3 | 1.06 (inactive) |
| CCUAGUAACUAUCUACCUCTT against Sval3 | 0.232 (inactive) |
| GGUUUCUGGCUUUCCGUAGTT against Erf | -0.0549 (inactive) |
| CCAAUUACGAGACUCUCAUTT against Zfp786 | -0.00661 (inactive) |
| CCUUCAUGAGUCCUCUUCATT against Gaa | -2.08 (active) |
| GCUGAUCAGAGACCAUUACTT against Cmss1 | -2.26 (active) |
